In PubChem BioAssay (NCI):
Compounds without any hit were thinned out: in the full panel of roughly 83,000, 20% have a hit.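 Plates (96-well) were seeded with cells, treated with compound at one concentration, and incubated for 48 hours before percent growth was determined.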 A number with no mark means an inactive call. Active and inactive are the calls of the source. The calls were made as follows: active = growth percent below 10; inactive = the rest.

What follows are compounds tested on CAKI-1 renal (assay: NCI-60 one-dose screen, 48 h (100 = growth as untreated, 0 = no growth, -100 = all killed)). Conditions: 10 µM unless noted.

| Structure (SMILES) | growth |
| --- | --- |
| NS(=O)(=O)c1ccc(Nc2nc(N/N=C/c3c[nH]c4ccccc34)nc(Nc3ccccc3)n2)cc1 | 53.9% |
| CCc1cccc2c3c(sc12)C(c1ccc(OC)cc1)C(C#N)=C(/N=C/c1ccc(Cl)cc1)O3 (configuration not stated) | 42.1% |
| Cn1ccnc1C(=O)/C=C/c1ccc(CNC(=O)c2ccc(F)cc2)cc1 | 48% |
| N#Cc1cccc(NC(=O)c2cc(-c3ccc(F)cc3F)ccc2O)c1 | -16.7% (active) |
| O=S(=O)(NCCCNc1nccc(-c2[nH]c(-c3ccccc3)nc2-c2ccc(Cl)c(O)c2)n1)c1cccc2ccccc12 | 39.5% |
| CC1(C)[C@@H](O)CC[C@]2(C)[C@H]3CC[C@@H]4[C@H]5[C@H](C(=O)/C=C\c6ccncc6)CC[C@]5(O)CC[C@@]4(C)[C@]3(C)CC[C@@H]12 | 35.1% |
| CS(=O)(=O)Nc1cc(-c2ccc3ncc(C#N)c(N[C@H](CO)c4ccccc4)c3c2)cnc1Cl | 33.3% |
| O=C(CSc1nc2ccccc2c(=O)n1-c1ccccc1)Nc1ccc(-c2nc3ccc([N+](=O)[O-])cc3[nH]2)cc1 | 78.2% |
| Oc1cccc2ccc(-c3nnc(SCc4ccc(O)c5ncccc45)n3-c3ccccc3)nc12 | 18.1% |
| C=CCn1c(SCC(=O)Nc2ccc(C(=O)/C=C/c3ccc(C)cc3)cc2)nnc1-c1c[nH]c2ccccc12 | 85.4% |
| C[C@@H](Nc1c(C#N)cnc2ccc(-c3cnc(Cl)c(NS(C)(=O)=O)c3)cc12)c1ccccc1 | -18.4% (active) |
| CCN(CC)c1ccc(NC2=C(Cl)C(=O)c3nc(C)ccc3C2=O)cc1 | 51.7% |
| C#Cc1nc(C(=O)NCCC(=O)Nc2ccc(NC(=O)c3ccc(/C=C/C(=O)c4nccn4C)cc3)cc2)cs1 | 38.9% |
| CCN(CC)CCn1c2ccc(O)cc2c2sc3cc(OC)ccc3c(=O)c21 | 14.5% |
| CC1(C)CC[C@]2(C(=O)N3CCOCC3)CC[C@]3(C)C(=CC[C@@H]4[C@@]5(C)C/C(=C/c6ccccn6)C(=O)C(C)(C)[C@@H]5CC[C@]43C)[C@@H]2C1 | 28.9% |
| Cc1nc(-c2ccccc2O)ccc1C(=O)N=Nc1c(O)[nH]c2ccc(Br)cc12 | 84.6% |
| O=C(CCn1c[n+](CC(=O)c2ccc(-c3ccccc3)cc2)c2ccccc21)Nc1cccc2cccnc12 | 77.7% |
| COC(=O)c1[nH]nc2c1C1(C(=O)c3cccc4cccc1c34)C(C#N)=C(N)O2 (configuration not stated) | 79.7% |
| N=c1c2cc(-c3ccccc3)oc2ncn1/N=C/c1ccc(Cl)cc1 | 97.7% |

| Structure (SMILES) | growth |
| --- | --- |
| Cc1ccc(-n2c(/C=C3\C(=O)Nc4ccccc43)ccc2CO)cc1 | 55.9% |
| CC(=O)N(C)C1CCc2c(sc(NC(=O)c3ccc(C(C)(C)C)cc3)c2C(N)=O)C1 (configuration not stated) | 64.8% |
| CC1(C)[C@@H](O)CC[C@]2(C)[C@H]3CC[C@@H]4[C@H]5[C@H](C(=O)/C=C\c6ccc([N+](=O)[O-])cc6)CC[C@]5(O)CC[C@@]4(C)[C@]3(C)CC[C@@H]12 | 27.4% |
| Cc1ccc(NC(=O)CNc2cc(C(N)=O)cc(F)c2C)c(Cl)c1 | 62.6% |
| COc1ccc(N2CCN(C3=C(Cl)C(=O)C(C)=C(C)C3=O)CC2)cc1 | 91.9% |
| COc1cc(-c2nc3sccn3c2-c2ccnc(S(C)(=O)=O)n2)ccc1F | 85.2% |
| Cc1ccc2c(c1)Oc1nc(N)c(C#N)c(N)c1C2Sc1ccc(F)cc1 (configuration not stated) | -99.8% (active) |
| CCCn1cnc2c(c1=N)C(c1ccc(F)cc1)c1sc3c(C)cccc3c1O2 (configuration not stated) | 28.6% |
| COc1ccc(Cn2cc3c(c2-c2cc(OC)c(OC)c(OC)c2)CCc2c(CN4CCCC4)noc2-3)cc1 | 35.9% |
| CC1=N[C@@H]2CN(C(=O)OC(C)(C)C)C[C@@H]2n2c1cc1ccccc1c2=O | 80.2% |
| COc1cc(OC)cc(C(=O)Nc2cccc(C#Cc3cccc4[nH]nc(N)c34)c2)c1 | 24.5% |
| COc1ccccc1-n1cc(C#N)c(N)c1C(=O)c1ccc(Br)cc1 | 68.8% |
| CS(=O)(=O)Nc1cc(-c2ccc3ncc(C#N)c(NCc4cccc(F)c4)c3c2)cnc1Cl | 4.52% (active) |
| CC[C@H](CO)Nc1ccc2ncc(C#Cc3cncc(C(=O)Nc4ccc(CN5CCN(C)CC5)c(C(F)(F)F)c4)c3)n2n1 | -79.7% (active) |
| COc1cc(-c2nc(SCCC(C)C)nc(NNC(=O)c3ccncc3)c2C#N)cc(OC)c1OC | 37.8% |
| CCCCCc1ccc(S(=O)(=O)Nc2cc(-c3csc(NC(=O)CN4CCN(CCO)CC4)n3)ccc2OC)cc1 | 70.8% |
| CCCn1cnc2c(c1=N)C(c1ccc(OC)cc1)c1sc3c(CC)cccc3c1O2 (configuration not stated) | 32.8% |
| C#Cc1ccc(C(=O)NCc2ccc(/C=C/C(=O)c3nccn3C)cc2)cc1 | 43.2% |
